# FadD28 FP inh: inhibitors of Mycobacterium tuberculosis FadD28 bisubstrate binding; AID 588549; inhibition, % at 12.5 µM; FadD28 bisubstrate probe binding, fluorescence polarization; hit rate 0.22% among 360,000; in the data active = inhibition above about 8.5%, passing the limit was not always enough; inconclusive = no clear call, values can overlap the other calls
# Yp Topo-I inh: inhibitors of Yersinia pestis topoisomerase I; Y. pestis Topo-I cleavage product accumulation, plate reader; AID 504884; hit rate 0.064% among 360,000; activity, % at 10 µM; in the data active = activity above about 50%, passing the limit was not always enough; inconclusive = no clear call, values can overlap the other calls
# BioA inh: BioA (M. tuberculosis) enzyme inhibition; purified M. tuberculosis BioA enzyme, plate reader; hit rate 0.096% among 360,000; inhibition, % at 9.99 µM; in the data active = inhibition above about 40%; inconclusive = no clear call, values can overlap the other calls
# TcdB GH inh: inhibitors of Clostridioides difficile toxin B glycohydrolase. P18177. TcdB glycohydrolase enzymatic assay, plate reader. inhibition, % at 9.99 µM. hit rate 0.24% among 350,000. AID 652162; in the data active = inhibition above about 10%
# * marks the source's active call; other numbers are inactive results; ? = inconclusive; / = no result given. This is a sample that favours compounds with a hit; in the whole collection about 0.45% have one here.
SMILES,FadD28 FP inh,Yp Topo-I inh,BioA inh,TcdB GH inh
O=C(COc1ccccc1)Nc1ccc(CN2CCCCC2)cc1,15.8*,-4.9,7.8,1.2
COc1ccc(C2CC(=O)Oc3cc(O)ccc32)cc1 (configuration not stated),-0.7,6.9,1.6,0.6
C[C@H]1CN([C@@H](C)CO)C(=O)c2cccc(NC(=O)C3CCOCC3)c2O[C@@H]1CN(C)Cc1ccc(Cl)c(Cl)c1,/,/,1.6,1.4
CC(=O)NS(=O)(=O)c1ccc(N=c2ssc3c2-c2ccc(C)cc2NC3(C)C)cc1,14.3*,3.0,/,/
CCS(=O)(=O)N1CCCCN2[C@H](C1)[C@@H](c1ccc(-c3ccc(C#N)cc3)cc1)[C@@H]2CO,/,/,0.4,-4.0
CCCNC(=O)C[C@H]1CC[C@@H]2[C@@H](COc3ccc(NC(=O)Nc4ccccc4)cc3C(=O)N2C)O1,/,/,6.4,/
CC(C)CNC(=S)NNC(=O)c1csc2c1CCC(C)C2 (configuration not stated),-2.4,11.5,-0.2,/
CC(=O)N(C)C[C@@H]1Oc2cc(/C=C/c3ccccc3)ccc2S(=O)(=O)N([C@H](C)CO)C[C@@H]1C,/,/,3.5,12.6*
Cc1c(Cl)cccc1NC(=O)C1Cc2ccccc2CN1C(=O)c1ccccc1 (configuration not stated),-3.7,3.2,/,11.0*
C[C@H]1CN([C@@H](C)CO)C(=O)c2cc(N(C)C)ccc2O[C@H]1CN(C)S(=O)(=O)c1ccccc1,/,/,6.3,-19.3
O=c1c2ccccc2nc(/C=C/c2ccc(O)cc2)n1-c1ccccc1O,-4.1,-6.7,-1.1,12.1*
Cc1cc(NC(=S)N(Cc2ccc(Cl)cc2)Cc2ccc(C(=O)O)cc2)ccc1Cl,1.6,-11.2,9.0,1.4
CCCCCCN1C[C@@H](n2cc(-c3ccc(F)cc3)nn2)[C@H](O)C[C@@H]1c1ccc(OC)cc1,-1.1,64.9*,-2.1,0.9
Cc1cc(C)c(S(=O)(=O)N2CCCCC2C(=O)O)c(C)c1 (configuration not stated),-2.2,1.0,/,12.9*
O=C1CC(=Nc2ccc([N+](=O)[O-])cc2)NN1c1c(Cl)cc(Cl)cc1Cl,14.7*,-11.4,-1.2,3.1
Cc1nc(S/C(=C\c2ccc(-c3ccc(C(=O)O)c(Cl)c3)o2)C(=O)O)n[nH]1,19.9*,-18.1,0.3,-1.2
CCc1ccc(NC(=S)N(Cc2ccc(Cl)cc2)Cc2ccc(C(=O)O)cc2)cc1,16.9*,11.3,/,3.0
CCCCCCCCN1[C@@H](CC(C)=O)c2cc(C(F)(F)F)ccc2S1(=O)=O,-1.4,66.3*,0.8,1.3
O=C(CN1C(=O)NC2(CCCc3ccccc32)C1=O)c1ccc(Br)cc1 (configuration not stated),17.2*,13.8,-1.6,-1.2
C[C@H]1CN([C@@H](C)CO)S(=O)(=O)c2ccc(C#Cc3ccncc3)cc2O[C@H]1CN(C)C(=O)C1CC1,/,/,-1.1,4.7
CC=Cc1ccc2n(c1=O)C[C@@H]1[C@@H](CO)[C@H](C(=O)Nc3nccs3)N(Cc3cc(F)ccc3F)[C@H]21 (mixture of isomers),/,/,-0.3,0.3
COc1cccc2c1C(=O)c1c(O)c3c(c(O)c1C2=O)CC(O)(C(C)=O)CC3OC1CC(N(C)C)C(O)C(C)O1 (configuration not stated),60.2*,-37.0,/,-24.3
CCSC(=O)CCCCCCCCCCCO,18.5*,38.4,2.6,/
COc1cc(/C=C/c2sc3ccccc3[n+]2CCCS(=O)(=O)[O-])ccc1O,-18.9,5.8,/,10.4*
O=C1C(=Cc2ccc(Br)o2)C(=O)c2ccccc21,40.8*,-31.4,1.1,/
SMILES,FadD28 FP inh,Yp Topo-I inh,BioA inh,TcdB GH inh
FC(F)(F)c1cc(Cl)c2nc(-c3ccccc3)c(Cc3ccsc3)n2c1,/,/,/,10.4*
CN1C(=O)c2cc(NS(=O)(=O)c3ccc(F)cc3)ccc2OC[C@H]2O[C@@H](CC(=O)O)CC[C@@H]21,/,/,-3.1,0.2
O=C(O)c1ccc(N/N=C/c2cn(Cc3ccc(F)cc3)c3ccccc23)cc1,18.1*,-11.7,5.7,-0.4
Cn1ncc(Cl)c1C(=O)N/N=C/c1cccc(OC2CSC2)c1,1.0,-5.5,/,22.9*
CCCCCCCCCCCCCCCC[N+](C)(C)CCl,20.1*,-32.7,/,0.6
COc1ccc(S(=O)(=O)N(C)C[C@@H]2OCCCC[C@@H](C)Oc3ccc(NC(=O)NC4CCCCC4)cc3C(=O)N([C@H](C)CO)C[C@H]2C)cc1,/,/,-1.5,-1.6
COc1cc([N+](=O)[O-])ccc1NC(=O)Oc1ccc(NC(C)=O)cc1,-1.1,-0.6,1.5,10.4*
COc1ccc(OC)c(N2C(=O)NC(=O)/C(=C\c3ccc([N+](=O)[O-])s3)C2=O)c1,23.4*,-5.4,1.5,0.3
CC(=O)N(C)C[C@H]1Oc2ncc(-c3ccc(C)cc3)cc2C(=O)N([C@H](C)CO)C[C@H]1C,/,/,-0.3,0.4
O=S(=O)(c1ccccc1)N1CCN(Cc2nnc(-c3ccccc3)o2)CC1,-3.7,4.7,-0.8,10.1*
Cc1ccc(/C=C(\C#N)C(=O)Nc2ccccn2)o1,-1.7,2.5,0.2,17.2*
C[C@H](CO)N1C[C@H](C)[C@H](CN(C)C(=O)c2cnccn2)Oc2ncc(-c3cccc(F)c3)cc2C1=O,/,/,-0.7,-0.6
C/C=C1\NC(=O)[C@H](CC(N)=O)N(C)C(=O)C([C@@H](C)O)NC(=O)C(CCCc2ccc(OC)cc2)NC(=O)[C@H](C(C)C)NC(=O)/C(=C\C)NC(=O)[C@H](O)[C@@H](C[C@@H](O)CCCCCCC)NC(=O)[C@H](C)NC(=O)CN(C)C(=O)[C@H](CCC(N)=O)NC1=O (some centres not stated),11.5*,30.6,5.2,1.4
Cc1nc2ccccc2nc1N1CCCCC1,-0.1,1.7,-0.8,/
O=C(C[C@@H]1C[C@H]2c3cc(NC(=O)CC4CC4)ccc3O[C@H]2[C@H](CO)O1)NCc1ccncc1,/,/,0.2,-0.3
Oc1cccc(/C=N/N2CCN(c3ccccn3)CC2)c1,-2.2,6.0,2.4,2.4
O=C(CCn1cnc2ccccc21)N/N=C/c1ccc(O)cc1,-2.3,-4.9,2.5,14.0*
CC1=C/C(=C\c2ccc(Br)o2)C(=O)O1,-0.8,-0.8,/,0.1
O=C(CN1C(=O)CCC1=O)NNc1ccc2ccccc2c1,-4.9,3.3,0.3,82.3*
Oc1ccc2ccc3[nH]cnc3c2c1,2.2,3.0,-1.7,20.5*
O=C(Nc1ccccc1F)N(Cc1ccc(F)cc1)Cc1nc2ccccc2c(=O)[nH]1,-2.8,16.7,/,24.2*
CCC(=O)Nc1ccc2c(c1)OC[C@@H](C)N(C(=O)COC)C[C@@H](C)[C@H](OC)CN(C)C2=O,/,/,/,0.0
Cc1noc(C)c1S(=O)(=O)N(C)C[C@H]1Oc2c(NS(=O)(=O)c3cn(C)cn3)cccc2C(=O)N([C@H](C)CO)C[C@H]1C,/,/,-0.4,0.0
Cc1ccccc1NS(=O)(=O)c1ccc(OCC(=O)N2CCCCC2)cc1,1.4,-7.4,-0.1,10.8*
CCN(CC)S(=O)(=O)c1cc(C(=O)OCC(=O)Nc2cccc(Br)c2)ccc1F,56.1*,7.8,/,/
COc1ccc2c3c([nH]c2c1)[C@H](CO)N(C(=O)c1cccc(F)c1)CC31CN(C(=O)c2ccccc2)C1,/,/,/,1.0
CNC[C@H]1OCCCC[C@H](C)Oc2ccc(NC(=O)Nc3cccc4ccccc34)cc2C(=O)N([C@@H](C)CO)C[C@@H]1C,/,/,-2.8,-1.3
